A selection: hits, their analogues and other compounds. The true share with any hit is near 28%.
CYP2C9 inhib: blockers of cytochrome P450 2C9 activity – biochemical, luminescence, ADME assay, primary screen | P11712 | CYP2C9 Supersomes, luciferin-H conversion | inhibition, % at 5 µM | actives 20% (n = 96,000);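 active means blocking of liver enzyme CYP2C9 beyond about 50% at 5 µM, limit read from the data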
DAT uptake mod: changed hDAT dopamine uptake under cocaine IC80, either direction, primary screen, cocaine antagonist project, cell-based, LLC-PK1 hDAT, [14C]-dopamine uptake, MLSMR; Sodium-dependent dopamine transporter (Homo sapiens), Q01959; LLC-PK1 hDAT cells, [14C]-dopamine uptake with cocaine IC80; actives deviate in either direction; B-score at 10 µM; actives 1.3% (n = 110,000); AID 449768, 2010;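 active means Z score or B-score, a plate-position-corrected score, falls beyond the plate's 99.7% confidence bounds, in either direction; inactive means both scores lie inside the 99.7% bounds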;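 further: scored against the spread of the other compound wells on the same plate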
Target sequence (Q01959 whole entry, looked up): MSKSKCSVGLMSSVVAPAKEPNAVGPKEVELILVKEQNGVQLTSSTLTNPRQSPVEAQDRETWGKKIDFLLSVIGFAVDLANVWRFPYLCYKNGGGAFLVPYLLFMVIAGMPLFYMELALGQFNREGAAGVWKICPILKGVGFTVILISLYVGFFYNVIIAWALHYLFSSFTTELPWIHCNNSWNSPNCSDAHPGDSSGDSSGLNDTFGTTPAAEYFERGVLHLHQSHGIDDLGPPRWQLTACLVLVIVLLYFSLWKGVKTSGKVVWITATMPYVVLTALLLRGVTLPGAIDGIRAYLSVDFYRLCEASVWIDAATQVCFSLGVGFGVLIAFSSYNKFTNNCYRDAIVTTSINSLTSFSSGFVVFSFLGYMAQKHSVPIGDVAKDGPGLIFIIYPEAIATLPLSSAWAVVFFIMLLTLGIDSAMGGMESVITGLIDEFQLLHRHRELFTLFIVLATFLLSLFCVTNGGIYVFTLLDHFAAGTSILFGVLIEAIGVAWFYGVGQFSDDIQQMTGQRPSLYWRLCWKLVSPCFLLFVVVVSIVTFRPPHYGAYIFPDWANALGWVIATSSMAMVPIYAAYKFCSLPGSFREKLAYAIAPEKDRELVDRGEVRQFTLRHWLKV
CYP2C19 inhib: blockers of cytochrome P450 2C19 activity – biochemical, luminescence, ADME assay, primary screen | P33261 | CYP2C19 Supersomes, luciferin-H EGE luminescence, 30 min | inhibition, % at 5 µM | actives 21% (n = 96,000);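 active means CYP2C19 inhibition above a set limit at 5 µM in the primary screen, cut at about 50% in these data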;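 further: plate controls were negative control wells for no effect and 2.5 mM tranylcypromine positive control for full effect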
CYP2C9 activ: human CYP2C9 activators, primary screen, biochemical, luminescence | actives 1.4% (n = 96,000) | recombinant CYP2C9, luciferin-H conversion; hits give high values; factor 1 = untreated enzyme, 0 = blocked | activation factor at 5 µM;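 active means activation factor of 2 or more for CYP2C9 at a 5 µM dose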;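 further: 0 = sulfaphenazole-blocked wells and 1 = vehicle-only wells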
CYP2C19 act: human CYP2C19 activators, primary screen, biochemical, luminescence; 96,000 tested, under 10 active; activation factor at 5 µM; recombinant CYP2C19, luciferin-H EGE luminescence; hits give high values; 0 = fully inhibited enzyme, 1 = untreated enzyme; AID 1025, 2008; Cytochrome P450 2C19 (Homo sapiens), P33261;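 active means activation factor of at least 2 at 5 µM in the primary screen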;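 further: 0 = wells with 2.5 mM tranylcypromine and 1 = vehicle-only wells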
D1 mod: D1 CRE-luciferase signal change, two-sided – cell-based, HEK293 D1, dopamine EC30, D1 allosteric modulator project, primary screen; dopamine EC30 potentiation; actives deviate in either direction; AID 641, 2007; B-score at 10 µM; actives 5.9% (n = 58,000);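 active means luminescence count or its row- and column-corrected plate score outside the 99.7% band of the plate's sample wells, on either side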
Active calls of the source: *.

For COc1ccccc1Nc1nc(N)nc(CN2CCC(Cc3ccccc3)CC2)n1 the results were CYP2C9 inhib 71.5*, DAT uptake mod 1.32, CYP2C19 inhib 50.2*, CYP2C9 activ 0.3, CYP2C19 act 0.5 and D1 mod -1.87.
Screening O=C(Nc1ccc(-c2nc3ccccc3[nH]2)cc1)c1ccco1 returned CYP2C9 inhib 39.0, DAT uptake mod -0.841, CYP2C19 inhib 66.4*, CYP2C9 activ 0.6 and CYP2C19 act 0.3.
For Cc1c(C=O)cnn1CCC(=O)O the results were DAT uptake mod -0.193.
`COc1ccc(S(=O)(=O)N(n2c(C)nnc2-n2nc(C)cc2C)S(=O)(=O)c2ccc(OC)cc2)cc1` gave DAT uptake mod -0.0195.
Screening O=c1cc(C(F)(F)F)nc(-c2ccccc2)[nH]1 returned CYP2C9 inhib 30.4, DAT uptake mod -0.0191, CYP2C19 inhib 0.2, CYP2C9 activ 0.7, CYP2C19 act 1 and D1 mod 2.66.
O=C1CC(c2ccncc2)c2cc3c(cc2N1)OCCO3 (stereo not given) was read as CYP2C9 inhib 58.9*, DAT uptake mod 0.011, CYP2C19 inhib 60.6*, CYP2C9 activ 0.4, CYP2C19 act 0.4 and D1 mod 1.05.
For O=C(Nc1ccc2c(c1)oc1ccccc12)c1ccc(Br)o1 the results were CYP2C9 inhib -16.2, DAT uptake mod -0.000318, CYP2C19 inhib 18.3, CYP2C9 activ 1.2, CYP2C19 act 0.8 and D1 mod -0.00388.
Screening O=C(NCc1ccco1)c1nc2nc(-c3cccs3)cc(C(F)(F)F)n2n1 returned CYP2C9 inhib 16.2, DAT uptake mod -0.0482, CYP2C19 inhib 7.7, CYP2C9 activ 0.8 and CYP2C19 act 0.9.
For Cc1cccc(-n2c(SCc3cc(=O)n4c(C)cccc4n3)nc3[nH]ncc3c2=O)c1 the results were CYP2C9 inhib -1.7, CYP2C19 inhib 28.3, CYP2C9 activ 1 and CYP2C19 act 0.7.
Screening CSCCC(NC(N)=O)C(=O)NCc1ccc(Cl)cc1 (stereo not given) returned CYP2C9 inhib 3.0, DAT uptake mod -1.01, CYP2C19 inhib 27.4, CYP2C9 activ 1 and CYP2C19 act 0.7.
CC(C)CCOCc1nc2sc3c(c2c(=O)[nH]1)CCC(C)C3 (stereo not given) was read as CYP2C9 inhib 71.9*, DAT uptake mod 0.993, CYP2C19 inhib 54.2*, CYP2C9 activ 0.3 and CYP2C19 act 0.5.
`C/C(O)=C(/N=O)C(=O)Nc1ccccc1` gave CYP2C9 inhib 11.0, DAT uptake mod 0.0333, CYP2C19 inhib 7.9, CYP2C9 activ 0.9, CYP2C19 act 0.9 and D1 mod -0.0374.
For CCOC(=O)/C(=C\Nc1ccccc1C(F)(F)F)Sc1ncc(C(F)(F)F)cc1Cl the results were CYP2C9 inhib 81.5*, DAT uptake mod 0.956, CYP2C19 inhib 59.1*, CYP2C9 activ 0.2 and CYP2C19 act 0.4.
O=C(O)C1(c2cccc(Cl)c2)CCC1 was read as CYP2C9 inhib 7.6, DAT uptake mod 0.00764, CYP2C19 inhib -1.2, CYP2C9 activ 0.9, CYP2C19 act 1 and D1 mod 0.44.
For Cc1ccc(C2c3c(-c4ccccc4O)n[nH]c3C(=O)N2Cc2ccncc2)cc1 (stereo not given) the results were CYP2C9 inhib 33.7, DAT uptake mod -0.885, CYP2C19 inhib 40.8, CYP2C9 activ 0.7 and CYP2C19 act 0.6.
Screening CCOC(=O)C1CCN(c2c(C(=O)c3ccccc3)cnc3ccc(Cl)cc23)CC1 returned DAT uptake mod 0.394.
Screening CCOC(=O)c1cnc2c(-c3ccccc3)cnn2c1N returned CYP2C9 inhib 57.3*, DAT uptake mod 0.482, CYP2C19 inhib 63.4*, CYP2C9 activ 0.4, CYP2C19 act 0.4 and D1 mod -2.28.
`COc1ccc(NC(=O)COC(=O)c2c(-c3ccccc3)noc2C)cc1` gave CYP2C9 inhib 27.0, DAT uptake mod 0.687, CYP2C19 inhib 52.8*, CYP2C9 activ 0.7 and CYP2C19 act 0.5.
`CCCCC(=Nc1ccc(N)cc1)C1=C(O)C(C(=O)OC)C(C)(C)CC1=O` (stereo not given) gave CYP2C9 inhib 51.3*, DAT uptake mod 0.739, CYP2C19 inhib 2.0, CYP2C9 activ 0.5 and CYP2C19 act 1.
`O=C(NCc1cccs1)c1cccc(Nc2nc3ccc(Br)cc3[nH]2)c1` gave CYP2C9 inhib 82.9*, DAT uptake mod 0.11, CYP2C19 inhib 32.6, CYP2C9 activ 0.2 and CYP2C19 act 0.7.
CSCCC(NS(=O)(=O)c1cccs1)C(=O)NCc1cccs1 (stereo not given) was read as CYP2C9 inhib 33.0, DAT uptake mod -0.759, CYP2C19 inhib 25.7, CYP2C9 activ 0.7 and CYP2C19 act 0.7.
O=C1c2[nH]nc(-c3ccccc3O)c2C(c2cccc(O)c2)N1Cc1ccco1 (stereo not given) was read as CYP2C9 inhib 11.1, DAT uptake mod 2.11, CYP2C19 inhib 26.6, CYP2C9 activ 0.9 and CYP2C19 act 0.7.
Screening CCN(CC)S(=O)(=O)c1cc([N+](=O)[O-])ccc1NNC(=O)Nc1ccccc1OC returned CYP2C9 inhib 63.0*, DAT uptake mod 0.238, CYP2C19 inhib 50.8*, CYP2C9 activ 0.4 and CYP2C19 act 0.5.
`COCC(=O)O[C@]1(CCN(C)CCCc2nc3ccccc3[nH]2)CCc2cc(F)ccc2[C@@H]1C(C)C` gave DAT uptake mod 0.00569.
`CCS(=O)(=O)Nc1c(C(=O)O)[nH]c2ccccc12` gave CYP2C9 inhib 5.1, DAT uptake mod 1.21, CYP2C19 inhib -2.3, CYP2C9 activ 0.9, CYP2C19 act 1 and D1 mod -0.00546.
Cc1[nH]nc(-c2ccc(OCc3cnn(-c4ccccc4)c3)cc2O)c1Oc1ccccc1F was read as CYP2C9 inhib 16.0, DAT uptake mod -1.16, CYP2C19 inhib -1.8, CYP2C9 activ 0.8 and CYP2C19 act 1.
For CCc1nnc(NC(=O)CSc2nc3c(c(=O)n2CC)SC(C)C3)s1 (stereo not given) the results were CYP2C9 inhib -28.0, DAT uptake mod 0.922, CYP2C19 inhib 36.1, CYP2C9 activ 1.3, CYP2C19 act 0.6 and D1 mod 1.07.
For Cc1nc2nc(SCC(=O)NCc3ccco3)nn2c(C)c1Cc1c(F)cccc1Cl the results were CYP2C9 inhib 88.5*, DAT uptake mod 1.27, CYP2C19 inhib 43.0, CYP2C9 activ 0.1 and CYP2C19 act 0.6.

Assay outcomes: PubChem BioAssay, several laboratories
